Screening data as filed in PubChem.
DAX1 inh-1 = NR0B1 (DAX1) inhibition. P51843. HEK293 Gal4-DAX1 luciferase reporter, luminescence. inhibition, % at 6.75 µM. 340,000 tested, 0.99% active;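 active = inhibition above the mean over all tested compounds plus 3 SD, cut at about 4.2% in these data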;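 also: 0% = DAX1-transfected cells with DMSO and 100% = empty-vector control cells with DMSO; inhibition shows as a rise in luminescence from relieved DAX1 repression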
ssDAF12 agonist = S. stercoralis DAF-12 activation, primary screen; AID 652126; activation, % at 6.8 µM; 370,000 tested, 1% active; HEK293 ssDAF-12/GRIP1 lit1-tk-luc reporter, luminescence; % of 3 µM dafachronic acid response;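 active = activation above the mean over all tested compounds plus 3 SD, cut at about 0.9% in these data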;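 also: 0% = DMSO-only wells and 100% = 3 µM delta7-dafachronic acid wells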
hcDAF12 agonist = H. contortus DAF-12 activation, primary screen; activation, % at 6.8 µM; AID 652067; 370,000 tested, 1.4% active; HEK293 hcDAF-12 lit1-tk-luc reporter, luminescence; 0% DMSO, 100% Δ7-dafachronic acid;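 active = activation above the mean of all tested compounds plus 3 SD, cut at about 5.5% in these data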;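 also: 100% = response to 3 µM Δ7-dafachronic acid high control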
NR1D1 modulator = modulators of human Rev-erb alpha DNA binding | P20393 | Rev-erbα–FITC-DNA binding, fluorescence polarization, 90 min | activity, % at 10 µM | 370,000 tested, 0.79% active | AID 1259318;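 active = activity above about 14%, limit read from the data; passing the limit was not always enough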;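 also: 0% = DMSO wells with 35 nM protein and 100% = DMSO wells with 750 nM protein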
hgDAF12 agonist = hgDAF-12 agonism, primary luciferase screen. HEK293 GAL4-hgDAF12 UAS-luciferase reporter, agonist luminescence; normalized to butyrate control. activation, % at 6.8 µM. 370,000 tested, 1.8% active;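 active = activation above a cutoff set at the mean of all screened compounds plus 3 SD, cut at about 10% in these data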;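 also: 0% = DMSO wells and 100% = sodium butyrate wells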
DAX1 inh-2 = inhibitors of DAX1 repression of SF-1 activated StAR promoter; HEK293T StAR-luciferase reporter, SF-1/DAX-1 repression relief; inhibition, % at 6.8 µM; 370,000 tested, 1.1% active; AID 652010;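 active = inhibition above the mean over all tested compounds plus 3 SD, cut at about 3.6% in these data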;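 also: 0% = DAX-1 cells with DMSO and 100% = cells lacking DAX-1 with DMSO; higher inhibition means more luminescence from relief of DAX-1 repression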
DAX1 conf = confirmation of human DAX1 (NR0B1) inhibitors; inhibition, % at 6.8 µM; 2,400 tested, 87% active; HEK293T StAR-promoter luciferase reporter, SF-1/DAX-1 repression; shares compounds with DAX1 inh-2; AID 652134;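 active = inhibition above the average of every tested compound plus 3 SD, cut at about 3.8% in these data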;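 also: 0% = DAX-1 cells with DMSO and 100% = no DAX-1 control cells with DMSO; active compounds raise luminescence by relieving repression of the StAR reporter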
SF1 mutant ctr = counter-screen for DAX1 inhibitors: nonselective inhibitors with SF-1 AF2 mutant. shares compounds with DAX1 inh-2. HEK293 StAR-luciferase, luminescence. inhibition, % at 6.8 µM. 2,400 tested, 78% active. AID 652136;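 active = inhibition above the mean of all tested compounds plus 3 SD, cut at about 3% in these data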;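 also: 0% = DAX-1 transfected cells with DMSO and 100% = cells without DAX-1 with DMSO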
LXRb hcDAF ctr = LXR-beta agonism as hcDAF-12 counter-screen | 3,400 tested, under 10 active | activation, % at 6.8 µM | AID 743027 | shares compounds with hcDAF12 agonist | HEK293 Gal4-LXR tk-luc reporter, luminescence, 24 h; normalized: DMSO 0%, positive control 100%;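 active = mean percent activation of the reporter above a cutoff set as the average over tested compounds plus their standard deviation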
Target sequence (P55055 whole entry, looked up, the tested form may be a part): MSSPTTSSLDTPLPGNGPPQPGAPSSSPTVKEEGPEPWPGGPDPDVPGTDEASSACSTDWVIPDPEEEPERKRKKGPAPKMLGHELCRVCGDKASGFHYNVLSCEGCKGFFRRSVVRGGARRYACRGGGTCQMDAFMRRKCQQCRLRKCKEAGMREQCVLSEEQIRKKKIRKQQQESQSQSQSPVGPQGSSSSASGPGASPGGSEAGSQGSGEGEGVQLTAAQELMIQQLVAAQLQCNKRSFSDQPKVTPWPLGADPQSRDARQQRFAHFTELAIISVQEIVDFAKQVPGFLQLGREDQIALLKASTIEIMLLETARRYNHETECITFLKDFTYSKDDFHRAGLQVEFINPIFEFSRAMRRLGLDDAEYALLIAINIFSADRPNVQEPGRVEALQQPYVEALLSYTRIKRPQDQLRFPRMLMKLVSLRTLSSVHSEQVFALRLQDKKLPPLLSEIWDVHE
hcDAF12 conf = hcDAF-12 agonism, confirmation assay; HEK293 hcDAF-12 lit1-tk-luc reporter, luminescence; % of Δ7-dafachronic acid response; shares compounds with hcDAF12 agonist; activation, % at 6.8 µM; 3,400 tested, 61% active;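 active = mean activation across triplicate tests above the threshold derived from the earlier primary screen, cut at about 5.5% in these data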;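 also: 0% = DMSO only wells and 100% = 3 µM Δ7-dafachronic acid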
hgDAF12 conf = confirmation of H. glycines DAF-12 agonists; shares compounds with hgDAF12 agonist; HEK293 GAL4-hgDAF12 luciferase reporter, agonist mode; percent of butyrate response; activation, % at 6.8 µM; 3,300 tested, 80% active; AID 743050;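 active = mean activation over triplicate wells above the hit cutoff derived from the earlier primary screen, cut at about 11% in these data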;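 also: 0% = DMSO low control and 100% = 2 mM sodium butyrate high control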
LXRb DAF12 ctr = activates human LXR-beta, counter-screen for DAF-12 agonists; shares compounds with hgDAF12 agonist; HEK293 Gal4-LXR luciferase reporter, 24 h; activation, % at 6.8 µM; 3,300 tested, under 10 active; AID 743051;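 active = mean activation of the triplicate above a set limit carried over from the primary screen, none filed active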
Numbers without * were called inactive. An excerpt weighted towards active compounds, which were near 4.8% of everything screened.

How did O=C(OCC(=O)N1CCc2ccccc2C1)c1c(F)cccc1Cl do in these assays?
DAX1 inh-1: 1.5; ssDAF12 agonist: -0.1; hcDAF12 agonist: 4.1; NR1D1 modulator: 5.1; hgDAF12 agonist: 15.6*; DAX1 inh-2: 5.6*; DAX1 conf: 10.3*; SF1 mutant ctr: 7.3*; hgDAF12 conf: 17.9*; LXRb DAF12 ctr: 0.9

Results for COC(=O)[C@]12C[C@H](CC(=O)NCc3cccc(C(F)(F)F)c3)C(=O)N(CCC3=CCCCC3)C1=C[C@H](COCc1ccccc1)O[C@@H]2C ?
ssDAF12 agonist: -1.7; hcDAF12 agonist: -1.6; NR1D1 modulator: 2.6; hgDAF12 agonist: -1.1; DAX1 inh-2: -1.3

What do the screens show for `Cc1cc(C)cc(N(CC(=O)NC2CCC(C)CC2)S(=O)(=O)c2cccs2)c1` (stereo not given)?
ssDAF12 agonist: -0.9; hcDAF12 agonist: -0.5; NR1D1 modulator: -6.2; hgDAF12 agonist: 6.2; DAX1 inh-2: 0.5

What do the screens show for `O=C(/C=C\Nc1ccc(Br)cc1)c1cccnc1`?
DAX1 inh-1: 1.5; ssDAF12 agonist: 0.7; hcDAF12 agonist: 8.3*; NR1D1 modulator: 5.7; hgDAF12 agonist: 18.3*; DAX1 inh-2: 5.9*; DAX1 conf: 16.4*; SF1 mutant ctr: 9.3*; LXRb hcDAF ctr: 1.4; hcDAF12 conf: 6.5*; hgDAF12 conf: 15.6*; LXRb DAF12 ctr: 1.0

What do the screens show for `C/C(=N\NC(=O)c1ccc2ccccc2c1)c1cccs1`?
DAX1 inh-1: 1.3; ssDAF12 agonist: 0.1; hcDAF12 agonist: 3.3; NR1D1 modulator: 1.1; hgDAF12 agonist: 13.5*; DAX1 inh-2: 9.8*; DAX1 conf: 7.5*; SF1 mutant ctr: 5.0*; hgDAF12 conf: 20.6*; LXRb DAF12 ctr: 0.9

Results for CCOC(=O)N1CCN(C(=O)C[C@H]2C[C@@]3(C(=O)OC)C(=C[C@H](C(C)C)O[C@@H]3C3CC3)N(Cc3cccc4ccccc34)C2=O)CC1 ?
ssDAF12 agonist: -1.2; hcDAF12 agonist: -3.1; NR1D1 modulator: -0.8; hgDAF12 agonist: -4.6; DAX1 inh-2: -0.9

Results for O=C(Nc1ccc2c(c1)OCO2)C(=O)c1c[nH]c2ccccc12 ?
DAX1 inh-1: 1.9; ssDAF12 agonist: 0.8; hcDAF12 agonist: 9.3*; NR1D1 modulator: -0.8; hgDAF12 agonist: 13.5*; DAX1 inh-2: 17.9*; DAX1 conf: 16.7*; SF1 mutant ctr: 6.5*; hgDAF12 conf: 18.7*; LXRb DAF12 ctr: 1.1

Results for Cc1ccc(C(=O)N2CCN(Cc3ccc4c(c3)OCO4)CC2)o1 ?
DAX1 inh-1: -0.3; ssDAF12 agonist: -1.7; hcDAF12 agonist: -1.5; NR1D1 modulator: 2.9; hgDAF12 agonist: 0.2; DAX1 inh-2: -0.5

How did CCCCOCCCNC(=O)C[C@H]1C[C@@]2(C(=O)OCC)CCCC3=C2N(CCC3)C1=O do in these assays?
ssDAF12 agonist: 0.0; hcDAF12 agonist: -1.0; NR1D1 modulator: 0.7; hgDAF12 agonist: -1.0; DAX1 inh-2: 0.2
